Screening data deposited in PubChem BioAssay by National Center for Advancing Translational Sciences (NCATS).
Shiga inhibitor – inhibitors of Shiga toxin in Vero cells; Vero cells, Shiga toxin protein synthesis inhibition reporter; inhibition, % at 38.7 µM; actives 9.2% (n = 290,000); AID 2315; in the data active means inhibition mostly above about 28%, no sharp cut-off; inactive means mostly below about 43%; further: 0% is about no effect
SARS PLpro yeast – inhibitors of SARS-CoV papain-like protease in yeast | S. cerevisiae expressing SARS-CoV PLpro, growth rescue | Potency, µM (doses to about 32.9 µM), without a hit: top-dose activity, positive = growth rescue, actives largely listed as activators | actives 0.19% (n = 330,000) | AID 485353; further: potency means the concentration at half of the fitted maximal effect; 0% is about no effect; nearly all actives have a fitted effect of over 55% in size
Cycloheximide cs – affects cycloheximide protein synthesis inhibition readout, counter-screen. cell reporter, cycloheximide protein synthesis inhibition counterscreen. max response, %. actives 12% (n = 300,000). AID 2314; in the data active means max response mostly above about 13%, no sharp cut-off; inactive means mostly below about 14%; further: read at 38.3 µM for the half of the compounds with a filed dose; 0% is about no effect
NS1 inh – blocks influenza NS1 protein function; Potency, µM (titrated, usually from 46.1 µM), inactives show top-dose activity, positive = more growth; actives 0.4% (n = 270,000); AID 2326; further: potency means the concentration at half of the fitted maximal effect; actives are rising curves; nearly all actives have a fitted effect of over 50% in size
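Recovery from NS1-induced slow growth read by OD600 in budding yeast switched to galactose assay medium (pH 6.0, -URA) at 1:100 dilution. Compound 23 nl per well; the matching strain lacking NS1 serves as control.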
Numbers without * were called inactive. Most compounds without a hit are left out; they make up all but 12% or so of the library. Unless noted, the call rests on the fitted dose curve.

What do the screens show for `COc1cccc(/C=C/C(=O)NNC(=O)c2ccncc2)c1`?
SARS PLpro yeast: 4%

Results for O=C(CCSc1ccccc1Cl)Nc1cccc([N+](=O)[O-])c1 ?
Shiga inhibitor: 73*; SARS PLpro yeast: -12%; Cycloheximide cs: 45*; NS1 inh: -38%

Results for N#Cc1cn(CCOc2ccc(F)cc2)c2ccccc12 ?
Shiga inhibitor: 23; SARS PLpro yeast: -86%; Cycloheximide cs: 14; NS1 inh: -22%

What do the screens show for `Cc1ccc(NC(=O)c2ccc3nsnc3c2)c(C)c1`?
Shiga inhibitor: 35*; SARS PLpro yeast: -3%; Cycloheximide cs: 30*; NS1 inh: 0%

How did CC1CCCN(c2nc3ccsc3c(=O)s2)C1 (stereo not drawn) do in these assays?
Shiga inhibitor: 119*; SARS PLpro yeast: -18%; Cycloheximide cs: 44*; NS1 inh: -32%

What do the screens show for `O=c1oc(-c2cccs2)nc2scc(-c3cccs3)c12`?
Shiga inhibitor: 11; SARS PLpro yeast: -12%; Cycloheximide cs: 14*; NS1 inh: 10%

What do the screens show for `CC(O)CNc1ccc(-c2n[nH]c(=O)c3ccccc23)cc1[N+](=O)[O-]` (stereo not drawn)?
Shiga inhibitor: -17; SARS PLpro yeast: 0%; Cycloheximide cs: 22*; NS1 inh: 4%

What do the screens show for `CCOC(=O)Cc1cc(-c2ccc(O)cc2)nc2ccc3ccccc3c12`?
Shiga inhibitor: 83*; SARS PLpro yeast: -3%; Cycloheximide cs: 22; NS1 inh: -9%

Results for COc1ccc(-c2noc(CCC(=O)NCCN(C)Cc3ccccc3)n2)cc1 ?
Shiga inhibitor: 9; Cycloheximide cs: -2; NS1 inh: 0%

Results for O=C(COC(=O)c1cccnc1)Nc1cccc2ccccc12 ?
Shiga inhibitor: 4; SARS PLpro yeast: 1%; Cycloheximide cs: -3; NS1 inh: 2%

How did CC(C)COn1c(=S)[nH]c2ccccc2c1=O do in these assays?
Shiga inhibitor: 55*; SARS PLpro yeast: 22%; Cycloheximide cs: 27*; NS1 inh: -51%

How did Cc1c(C(=O)NCC2CCCO2)oc2ccc3c(c12)C(=O)CC(C)(C)O3 (stereo not drawn) do in these assays?
Shiga inhibitor: 75*; SARS PLpro yeast: -7%; Cycloheximide cs: 40*; NS1 inh: -19%

What do the screens show for `CC(=O)Nc1cccc(C(=O)N/N=C/c2c[nH]c3ccccc23)c1`?
Shiga inhibitor: 39; SARS PLpro yeast: -2%; Cycloheximide cs: 13*; NS1 inh: 2%

How did COc1ccc(CN(C)C(=O)Cc2c[nH]c3ccccc23)cc1 do in these assays?
Shiga inhibitor: 18; SARS PLpro yeast: -3%; Cycloheximide cs: 9; NS1 inh: -13%

How did CCOC(=O)c1ccc(N/C=C/C(=O)C(C)(C)C)cc1 do in these assays?
Shiga inhibitor: 90*; SARS PLpro yeast: 0%; Cycloheximide cs: 50*; NS1 inh: 1%

Results for CC1=N/C(=C/c2cccnc2)C(=O)O1 ?
Shiga inhibitor: 26; SARS PLpro yeast: -6%; Cycloheximide cs: 34*

How did O=C(CSc1ccccc1F)NC(=O)c1ccc(Cl)cc1 do in these assays?
SARS PLpro yeast: 10%

Results for CCCN1CCC(=O)N([C@H](CSc2ccc(OC)cc2)CC(C)C)CC1 ?
Shiga inhibitor: 71*; SARS PLpro yeast: 0%; Cycloheximide cs: 27*; NS1 inh: 4%

How did COc1ccc(CCN2CN(S(=O)(=O)c3ccc(C)cc3)c3nc4ccccc4nc32)cc1OC do in these assays?
Shiga inhibitor: -7; SARS PLpro yeast: -6%; Cycloheximide cs: -2; NS1 inh: 14%

Results for CC(/C=C/c1ccco1)=N\NC(=O)c1cccnc1 ?
Shiga inhibitor: 6; SARS PLpro yeast: -2%; Cycloheximide cs: 5; NS1 inh: 10%

What do the screens show for `Cc1ccc(C2=C/C(=C/c3cccnc3)C(=O)O2)c(C)c1`?
Shiga inhibitor: 8; SARS PLpro yeast: -84%; Cycloheximide cs: 11*; NS1 inh: -20%

What do the screens show for `O=C(CNc1cccc2ccccc12)N/N=C/c1ccc([N+](=O)[O-])o1`?
Shiga inhibitor: 14; SARS PLpro yeast: -80%; Cycloheximide cs: 10*; NS1 inh: -10%

What do the screens show for `COc1ccc2c(CC(=O)N3CCc4ccccc43)coc2c1`?
Shiga inhibitor: 66*; SARS PLpro yeast: -6%; Cycloheximide cs: 42*; NS1 inh: -3%

Results for Clc1cc(Br)ccc1OCCN1CCOCC1 ?
Shiga inhibitor: 48; SARS PLpro yeast: 3%; Cycloheximide cs: 31*; NS1 inh: -3%

How did O=C(NCc1ccccn1)/C(=C/c1ccco1)NC(=O)c1ccccc1 do in these assays?
Shiga inhibitor: -9; SARS PLpro yeast: -24%; Cycloheximide cs: -3; NS1 inh: 1%

What do the screens show for `O=c1nc(N/N=C/c2c[nH]c3ccccc23)cn[nH]1`?
Shiga inhibitor: 45*; SARS PLpro yeast: 0%; Cycloheximide cs: 40*; NS1 inh: -8%
